Assay results from PubChem BioAssay (NCI).
This is part of a sample that, as a whole, favours compounds with a hit. Of some 83,000 tested, about 20% had one in any assay.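 96-well plates, one dose, 48 hours. Percent growth reported; active if below 10.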 The source made the active and inactive calls.

tested on: HS 578T breast; assay: NCI-60 one-dose screen, 48 h (100 = growth as untreated, 0 = no growth, -100 = all killed); conditions: 10 µM

Compound | growth
COc1ccc2nc(Cl)c(Cn3nnc(Cc4ccccc4)n3)cc2c1 | 68.9% (inactive)
C=C/C(C)=C/C[C@]1(C)[C@H](C)[C@@H](OC(=O)CCC)[C@H](O)[C@@]23C(=C[C@H](OC)C[C@@H]12)[C@@H](OC(=O)CCC)O[C@H]3OC(C)=O | -31.5% (active)
COc1ccc(-c2cc(-c3cc(OC)ccc3OC)nc(N)c2C#N)cc1 | 53.7% (inactive)
COc1ccc(-c2nn(-c3cccc(Cl)c3)cc2-c2cc(-c3ccccc3)nc(N)n2)cc1 | 62% (inactive)
COc1ccccc1-n1c(-c2sc(NC(C)=O)nc2C)n[nH]c1=S | 121% (inactive)
COc1cc2c3c(n(C4CCN(C)CC4)c(=O)c2cc1OC)-c1cc2c(cc1C3=O)OCO2 | 109% (inactive)
COc1cc(-c2ccc[nH]2)[nH]c1/C=C1\N=C(C)C(C(=O)NC(C)C)=C1C | 39.1% (inactive)
COc1ccc(-c2nn(-c3cccc(Cl)c3)cc2C=C(C#N)C#N)cc1 | 24.5% (inactive)
Fc1ccc2[nH]cc(-c3nc(-c4ccsc4)cs3)c2c1 | 96.8% (inactive)
CCn1c2ccc(O)cc2c2c(C)c3c[n+](C)ccc3c(C)c21 | -0.0943% (active)
CC[C@H]1OC(=O)[C@H](C)[C@@H](O[C@H]2C[C@@](C)(OC)[C@@H](O)[C@H](C)O2)[C@H](C)[C@@H](O[C@@H]2O[C@H](C)C[C@H](N(C)C)[C@H]2O)[C@](C)(OC)C/C(C)=C2/O[C@@]1(C)C=C2C | 62.5% (inactive)
N#Cc1c(-c2ccc(Cl)cc2)cc(-c2cc(O)ccc2O)nc1N | 27.6% (inactive)
